# Experimental data taken from PubChem BioAssay.
# “And” between values parts separate entries of the source, which are not always exact repeats. Equal entries are not always repeated. Results filed as inconclusive are left out. The source made the active and inactive calls.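 How the source made its calls, unless noted: active means normalized viability below 100% at a tested concentration; inactive means the rest.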
# Key:
# [1] = polyglutamine-triggered caspase-3 activation inhibitors, cell-based (AID 1583); conditions: polyglutamine-induced caspase-3 activation, cell assay; stronger effect = higher value;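 tested at 10 µM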
# [2] = suppressors of polyQ aggregation in yeast, 75Q-TubU reporter (AID 1593); conditions: Yeast 75Q polyglutamine aggregation reporter
# [3] = differential killing of epithelial or mesenchymal cells, primary screen, imaging, PC-3E GFP, TEM4-18 mCherry, co-culture (AID 1345086;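 active means compounds killing one labelled cell type while sparing the other, by normalised counts and ratio limits, not self-fluorescent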;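 on all read-outs here: cells exposed to compound for 72 h before imaging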;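 on red/green cell ratio (normalised): normalised mesenchymal count divided by normalised epithelial count so high means epithelial killing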); conditions: imaging cell counts, at 1 µM; for red/green cell ratio (normalised): actives lie on both sides, counts scaled to control wells, 1 = unselective
# [4] = tested on: Aerobactin synthetase IucA (Klebsiella pneumoniae); test: IucA aerobactin synthetase inhibitors, biochemical, Tocris library, absorbance (AID 1345561; call rule not given here;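 further: 100% = enzyme without compound and 0% = no enzyme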); conditions: purified IucA enzyme assay, absorbance (OD) read-out; stronger effect = lower value;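 tested at 8 µM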
# [5] = growth inhibition of DIPG glioma cells, dose response, cell-based, SU-DIPG-XVII, MIPE5.0, CellTiter-Glo, qHTS (AID 1347060; cut-off not given, nearly all actives have AC50 up to about 26 µM;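 further: cells exposed to compound for 48 hours before viability readout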); conditions: SU-DIPG-XVII viability, CellTiter-Glo ATP luminescence
# [6] = growth inhibition of DIPG glioma cells, dose response, cell-based, SU-DIPG-XIII, MIPE4.0, CellTiter-Glo, qHTS (AID 1347061; cut-off not given, nearly all actives have AC50 up to about 37 µM;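 further: cells exposed to compound for 48 hours before readout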); conditions: SU-DIPG-XIII viability, CellTiter-Glo ATP luminescence
# [7] = growth inhibition of DIPG glioma cells, dose response, cell-based, JHH-DIPG-1, MIPE4.0, CellTiter-Glo, qHTS (AID 1347062; cut-off not given, nearly all actives have AC50 up to about 27 µM;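 further: cells exposed to compound for two days before readout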); conditions: JHH-DIPG-1 viability, CellTiter-Glo ATP luminescence
# [8] = growth inhibition of DIPG glioma cells, dose response, cell-based, SU-DIPG-IV, MIPE4.0, CellTiter-Glo, qHTS (AID 1347063; cut-off not given, nearly all actives have AC50 up to about 30 µM;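 further: compound exposure lasted 48 hours before the viability readout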); conditions: SU-DIPG-IV viability, CellTiter-Glo ATP luminescence
# [9] = growth inhibition of DIPG glioma cells, dose response, cell-based, SU-DIPG-XIII, MIPE5.0, CellTiter-Glo, qHTS (AID 1347064; cut-off not given, nearly all actives have AC50 up to about 23 µM;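 further: cells exposed to compound for 48 hours before the viability read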); conditions: SU-DIPG-XIII viability, CellTiter-Glo ATP luminescence
# [10] = viability loss in pontine glioma line – cell-based, SU-DIPG-XXV, MIPE5.0, CellTiter-Glo, qHTS, dose response (AID 1347065; cut-off not given, nearly all actives have AC50 up to about 26 µM;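 further: cells exposed to compound for 48 hours before ATP readout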); conditions: CellTiter-Glo ATP luminescence
# [11] = SU-DIPG-VI glioma cell viability, MIPE4.0 library, CellTiter-Glo luminescence, qHTS (AID 1347066; cut-off not given, nearly all actives have AC50 up to about 30 µM;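 further: cells exposed to compound for 48 hours before readout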); conditions: CellTiter-Glo ATP luminescence
# [12] = JHH-DIPG-1 glioma cell viability, MIPE5.0 library, CellTiter-Glo luminescence, qHTS (AID 1347067; cut-off not given, nearly all actives have AC50 up to about 26 µM;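 further: cells exposed to compound for 48 hours before readout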); conditions: JHH-DIPG-1 glioma viability, CellTiter-Glo ATP luminescence
# [13] = SU-DIPG-XXV glioma cell viability, MIPE5.0 library, qHTS (AID 1347068; cut-off not given, nearly all actives have IC50 up to about 30 µM;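 further: cells exposed to compound for 48 hours before viability readout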)
# [14] = sensitizers of A549 cells to miR-34 induction, primary screen, imaging, A549 dox-inducible miR-34, nuclei and caspase counts (AID 1347080;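 active means compounds whose cell count with miR-34 switched on is under 0.7 times the count with it off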); conditions: A549 miR-34 inducible, Hoechst nuclei count, 48 h
# [15] = modifiers of HSF1 nuclear foci, imaging, Selleck Cancer Library (AID 1347162; in the data active means plate-normalised HSF1 focus index below about 0.46); conditions: human cells, at 10 µM; SSMD: measured here: HSF1 foci SSMD mean; cell count: measured here: cell number; plate-normalised HSF1 focus index: stronger effect = lower value
# [16] = viability rescue of complex I mutant cybrids, primary screen, cell-based, galactose medium, ATP luminescence (AID 1645843;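 active means z-score of at least 1.8 in each of two replicates, scored against plate mean and spread of sample wells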;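 further: positive z means more ATP and so rescue of galactose-driven cybrid death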); conditions: complex I mutant cybrid cells, 72 h, stronger effect = higher value
# [17] = liver-stage malaria parasite growth inhibition, primary screen, cell-based, HepG2, luciferase luminescence, HepG2 viability (AID 624349; in the data active means parasite load remaining mostly below about 12%, no sharp cut-off; inactive means mostly above about 10%;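 further: 100% = mean of DMSO negative control wells on the same plate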); conditions: P. berghei liver stage in HepG2, luciferase luminescence, concentration not given here; parasite load remaining: stronger effect = lower value; viability: measured here: HepG2 viability without parasites
# [18] = survival rescue of mitochondrial mutant cells in low glucose, primary screen, MELAS cybrids, Rieske KO mouse fibroblasts, CellTiter-Glo (AID 1508586;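 active means mean z-score across replicates of 1.96 or higher in either the MELAS or the Rieske mutant cell line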;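 further: z relative to plate mean and SD of compound and empty wells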)
# [19] = ovarian cancer cell viability with rucaparib, profiling panel, oncology-focused library, rucaparib conditional (AID 1508598); conditions: patient-derived ovarian cancer cells, CellTiter-Glo viability, 144 h, stronger effect = lower value
# [20] = measured here: epithelial PC-3E GFP cell survival
# [21] = measured here: mesenchymal TEM4-18 mCherry cell survival
# [22] = stronger effect = lower value, cell number ratio, induced over uninduced
# [23] = measured here: relative caspase fold change +Dox/-Dox
# [24] = measured here: total cells with miR-34 induction, stronger effect = lower value
# [25] = measured here: total cells without miR-34 induction
compound,measurement,setting,value
O=c1ccn([C@@H]2O[C@H](COP(=O)(O)OP(=O)(O)OP(=O)(O)O)[C@@H](O)[C@H]2O)c(=O)[nH]1,inhibition,[1],-7.02%
same,score,[2],1.5
same,red/green cell ratio (normalised),[3],1.18 (inactive)
same,normalised cell number,[3]; [20],0.94
same,normalised cell number,[3]; [21],1.1
O=C1C(Cl)=C(NCCN2CCOCC2)C(=O)c2ncccc21,remaining activity,[4],118% (inactive)
same,AC50,[5],8.33 µM (active)
same,AC50,[6],6.62 µM (active)
same,AC50,[7],3.32 µM (active)
same,AC50,[8],4.69 µM (active)
same,AC50,[9],3.32 µM (active)
same,AC50,[10],6.61 µM (active)
same,AC50,[11],2.64 µM (active)
same,AC50,[12],4.68 µM (active)
same,IC50,[13],18.6 µM (active)
same,fold change,[14]; [22],0.881 (inactive)
same,fold change,[14]; [23],1.4
same,cell count,[14]; [24],1390
same,cell count,[14]; [25],1580
same,SSMD,[15],6.65
same,cell count,[15],6880
same,plate-normalised HSF1 focus index,[15],1.4 (inactive)
same,z-score,[16],-0.82 (inactive)
NC(COCc1ccccc1)C(=O)O (configuration not stated),inhibition,[1],2.09%
same,score,[2],1.43
same,red/green cell ratio (normalised),[3],0.87 (inactive)
same,normalised cell number,[3]; [20],1.19
same,normalised cell number,[3]; [21],1.04
NC(=O)Nc1sc(-c2ccc(F)cc2)cc1C(N)=O,parasite load remaining,[17],72.5% (inactive)
same,viability,[17],79.5%
same,remaining activity,[4],122% (inactive)
same,AC50,[5],9.34 µM (active)
same,AC50,[6],11.8 µM (active)
same,AC50,[7],4.69 µM (active)
same,AC50,[8],1.05 µM (active)
same,AC50,[9],20.9 µM (active)
same,AC50,[10],7.42 µM (active)
same,AC50,[11],16.6 µM (active)
same,AC50,[12],5.9 µM (active)
same,IC50,[13],14.8 µM (active)
same,fold change,[14]; [22],0.943 (inactive) and 1.1 (inactive)
same,fold change,[14]; [23],0.476 and 0.704
same,cell count,[14]; [24],1490 and 2380
same,cell count,[14]; [25],1580 and 2160
same,SSMD,[15],-1.15
same,cell count,[15],6750
same,plate-normalised HSF1 focus index,[15],0.95 (inactive)
same,z-score,"[18]; MELAS cybrid survival, CellTiter-Glo 48 h, stronger effect = higher value",0.0212 (inactive)
same,z-score,"[18]; Rieske KO mouse fibroblast survival, CellTiter-Glo 72 h",0.196
same,viability,"[19]; at 0.000305 µM, OCI-C5x cells, with rucaparib 10 µM, 100% = cells with rucaparib alone",113% (inactive)
same,viability,"[19]; at 0.000305 µM, OCI-C5x cells, without rucaparib",127% (inactive)
same,viability,"[19]; at 0.000305 µM, OCI-P5x cells, with rucaparib 20 µM, 100% = cells with rucaparib alone",116% (inactive)
same,viability,"[19]; at 0.000305 µM, OCI-P5x cells, without rucaparib",109% (inactive)
same,viability,"[19]; at 0.00122 µM, OCI-C5x cells, with rucaparib 10 µM, 100% = cells with rucaparib alone",118% (inactive)
same,viability,"[19]; at 0.00122 µM, OCI-C5x cells, without rucaparib",126% (inactive)
same,viability,"[19]; at 0.00122 µM, OCI-P5x cells, with rucaparib 20 µM, 100% = cells with rucaparib alone",106% (inactive)
same,viability,"[19]; at 0.00122 µM, OCI-P5x cells, without rucaparib",106% (inactive)
same,viability,"[19]; at 0.00488 µM, OCI-C5x cells, with rucaparib 10 µM, 100% = cells with rucaparib alone",124% (inactive)
same,viability,"[19]; at 0.00488 µM, OCI-C5x cells, without rucaparib",131% (inactive)
same,viability,"[19]; at 0.00488 µM, OCI-P5x cells, with rucaparib 20 µM, 100% = cells with rucaparib alone",105% (inactive)
same,viability,"[19]; at 0.00488 µM, OCI-P5x cells, without rucaparib",104% (inactive)
same,viability,"[19]; at 0.0195 µM, OCI-C5x cells, with rucaparib 10 µM, 100% = cells with rucaparib alone",115% (inactive)
same,viability,"[19]; at 0.0195 µM, OCI-C5x cells, without rucaparib",108% (inactive)
same,viability,"[19]; at 0.0195 µM, OCI-P5x cells, with rucaparib 20 µM, 100% = cells with rucaparib alone",102% (inactive)
same,viability,"[19]; at 0.0195 µM, OCI-P5x cells, without rucaparib",101% (inactive)
same,viability,"[19]; at 0.0781 µM, OCI-C5x cells, with rucaparib 10 µM, 100% = cells with rucaparib alone",115% (inactive)
same,viability,"[19]; at 0.0781 µM, OCI-C5x cells, without rucaparib",109% (inactive)
same,viability,"[19]; at 0.0781 µM, OCI-P5x cells, with rucaparib 20 µM, 100% = cells with rucaparib alone",102% (inactive)
same,viability,"[19]; at 0.0781 µM, OCI-P5x cells, without rucaparib",98.9% (active)
same,viability,"[19]; at 0.313 µM, OCI-C5x cells, with rucaparib 10 µM, 100% = cells with rucaparib alone",124% (inactive)
same,viability,"[19]; at 0.313 µM, OCI-C5x cells, without rucaparib",105% (inactive)
same,viability,"[19]; at 0.313 µM, OCI-P5x cells, with rucaparib 20 µM, 100% = cells with rucaparib alone",95.8% (active)
same,viability,"[19]; at 0.313 µM, OCI-P5x cells, without rucaparib",93% (active)
same,viability,"[19]; at 1.25 µM, OCI-C5x cells, with rucaparib 10 µM, 100% = cells with rucaparib alone",125% (inactive)
same,viability,"[19]; at 1.25 µM, OCI-C5x cells, without rucaparib",104% (inactive)
same,viability,"[19]; at 1.25 µM, OCI-P5x cells, with rucaparib 20 µM, 100% = cells with rucaparib alone",92.8% (active)
same,viability,"[19]; at 1.25 µM, OCI-P5x cells, without rucaparib",87.7% (active)
same,viability,"[19]; at 5 µM, OCI-C5x cells, with rucaparib 10 µM, 100% = cells with rucaparib alone",95.3% (active)
same,viability,"[19]; at 5 µM, OCI-C5x cells, without rucaparib",67.2% (active)
same,viability,"[19]; at 5 µM, OCI-P5x cells, with rucaparib 20 µM, 100% = cells with rucaparib alone",39% (active)
same,viability,"[19]; at 5 µM, OCI-P5x cells, without rucaparib",60.3% (active)
same,z-score,[16],0.96 (inactive)
